The values that follow come from PubChem BioAssay (Tox21).

“And” between values parts separate entries of the source, which are not always exact repeats. Identical values can stand only once. Records with an inconclusive call do not appear. Entries that show only a call come without a potency. Some compounds were tested as several samples or in several runs, with calls that do not always agree. The source made the active and inactive calls. The call rests on the fitted dose curve; in most records, active means well fitted cell-killing curve with a large enough effect in the repeat runs; inconclusive means weak or mixed curves, or effect the other way; inactive means flat fitted curve, though single readings scatter.
Further: nearly all actives have a fitted effect of over 50% in size.
Potency means the concentration at half of the fitted maximal effect.

One test is described as follows: qHTS RealTime-Glo MT Cell Viability Assay in HEK293 cells - 24 hour (AID 1224886). On activity change, negative = cytotoxicity: top concentration of the series differs between compounds. Conditions: RealTime-Glo luminescence; series mostly up to 76.8 µM; activity change, negative = cytotoxicity: at the top concentration. Summed up: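 Homogeneous bioluminescent viability format in HEK293 cells (600 cells/well). Following 5 h at 37 C/5% CO2, 23 nL compound was pintooled; the signal was measured repeatedly during 40 h incubation.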
`CCOCCOCCO`: the Potency entry is “inactive”.
As to `CCCCOCCOCCOCCO`, the Potency entry is “inactive”.
With `Nc1ncn([C@@H]2O[C@H](CO)[C@@H](O)[C@H]2O)c(=O)n1`, the “activity change, negative = cytotoxicity” value is -6.6% [at 35.3 µM] (inactive).
Take `c1ccc2c(c1)c1cccc3ccc4cccc2c4c31`: the Potency entry is “inactive and 19.5 µM (active)”.
On the same count and under the same terms, the result for `Nc1ncnc2nc[nH]c12` reads “inactive”; that for `CN(C)CCN(Cc1cccs1)c1ccccn1`, “inactive”; that for `Nc1ccc(S(=O)(=O)Nc2cnc3ccccc3n2)cc1`, “inactive”.
On the same count and under the same terms, the result for `CC1=CC2C3CC(C=C3C)C2C1` (centres undefined) reads “inactive”; that for `CC(C)(C)NC(=O)[C@H]1CC[C@H]2[C@@H]3CC[C@H]4NC(=O)C=C[C@]4(C)[C@H]3CC[C@]12C`, “inactive”; that for `C[C@]12CC[C@H]3[C@@H](CCC4=CC(=O)CC[C@@]43C)[C@@H]1CC[C@@H]2C(=O)CO`, 24.5 µM (active).
The same measure, in the same setting: the result for `CCCCC(CC)COP(=O)(OCC(CC)CCCC)OCC(CC)CCCC` (centres undefined) reads “inactive”; that for `Nc1ccc(Nc2ccccc2)cc1`, 48.5 µM (active).
For the compound `CC(C)=CCC/C(C)=C\CO`, the Potency entry was “inactive”.
The same measure, in the same setting: the result for `CCCCCCCCCC(=O)OC` reads “inactive”; that for `S=C(NC1CCCCC1)NC1CCCCC1`, 17 µM (active) and 21.9 µM (active).
Same read-out and setting: the result for `Clc1nc(Cl)c(Cl)c(Cl)c1Cl` reads “inactive”.

A short description of the next test: qHTS RealTime-Glo MT Cell Viability Assay in HEK293 cells - 8 hour (AID 1224887). On activity change, negative = cytotoxicity: top concentration of the series differs between compounds. Conditions: RealTime-Glo luminescence; series mostly up to 76.8 µM; activity change, negative = cytotoxicity: at the top concentration. The gist of the method: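 Measured as luminescence from the same continuously cultured HEK293 wells at successive time points (0, 8, 16, 24, 32, 40 h) after compound addition. Reagent present from seeding; dosing at 5 h; incubation 37 C.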
On to `CC(=O)c1ccccn1`, for which the Potency entry is “inactive”.
Still for that read-out and setting: as for `O=C(/C=C/c1ccccc1)OCc1ccccc1`, the entry is “inactive”; as for `CCC(C)(O)CCCC(C)C` (centres undefined), “inactive”; as for `O=C(OCc1ccccc1)c1ccccc1O`, “inactive”.
On the same count and under the same terms, the result for `COC(=O)CCC(=O)OC` reads “inactive”; that for `C=CC(C)(CCC=C(C)C)OC(C)=O` (centres undefined), “inactive”.
Same read-out and setting: as for `O=C(c1ccccc1)c1ccccc1O`, the entry is “inactive”; as for `c1ccc2sc(SSN3CCOCC3)nc2c1`, 48.9 µM (active).
Regarding `O=C(c1ccc(OCCN2CCCCC2)cc1)c1c(-c2ccc(O)cc2)sc2cc(O)ccc12`, the Potency is 21.9 µM (active).
The same measure, in the same setting: as for `Brc1cc(Oc2cc(Br)c(Br)c(Br)c2Br)c(Br)c(Br)c1Br`, the entry is “inactive”; as for `CCCCOCCOCCOCCO`, “inactive”.
Consider `Nc1ncn([C@@H]2O[C@H](CO)[C@@H](O)[C@H]2O)c(=O)n1`, for which the Potency entry is “inactive”.
On to `Nc1ccc(S(=O)(=O)Nc2cnc3ccccc3n2)cc1`, for which the Potency entry was “inactive”.
For `CC1=CC2C3CC(C=C3C)C2C1` (centres undefined), the Potency result is “inactive”.
For the compound `C[C@]12CC[C@H]3[C@@H](CCC4=CC(=O)CC[C@@]43C)[C@@H]1CC[C@@H]2C(=O)CO`, the “activity change, negative = cytotoxicity” value is -17.9% [at 35.3 µM] (inactive).
Take `CCCCC(CC)COP(=O)(OCC(CC)CCCC)OCC(CC)CCCC` (centres undefined): the Potency result was “inactive”.
As to `Nc1ccc(Nc2ccccc2)cc1`, the Potency was 21.6 µM (active) and 21.9 µM (active).
Still for that read-out and setting: the result for `CCCCCCCCCC(=O)OC` reads “inactive”.
